According to PubChem BioAssay (EPA / NIEHS):
“And” between values parts separate entries of the source, which are not always exact repeats. Equal entries are not always repeated. The source holds several records for some structures; these can differ, active in one and inactive in another. The source made the active and inactive calls. How the source made its calls: active means hit-call score of the fitted dose curve at least 0.9, where 1 is the maximum; inactive means score below 0.9.

Columns and labels:
Conditions in all cases: mRNA level, 48 h; actives raise or lower the signal
CYP2E1 (gene 1571) = test: LTEA_HepaRG_CYP2E1: Life Technologies and Expression Analysis (LTEA) Assay for CYP2E1 using HepaRG (AID 2283485)
Summary of the method: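 CYP2E1 transcript measured by Fluidigm qRT-PCR against three housekeeping genes in human HepaRG cells treated 48 h (top 100 uM, half-log steps, 0.5% DMSO vehicle). Gain or loss fitted relative to DMSO baseline.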

CYP4A11 (gene 1579) = test: LTEA_HepaRG_CYP4A11: Life Technologies and Expression Analysis (LTEA) Assay for CYP4A11 using HepaRG (AID 2283486)
Summary of the method: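 HepaRG, 48 h chem exposure, 8 conc (100 uM top, half-log), 0.5% DMSO vehicle; qRT-PCR readout, housekeeping-gene normalized; bidirectional curve fit vs DMSO baseline.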

[1] = read-out: Cytochrome P450 3A4 (Homo sapiens) (UniProt P08684); test: LTEA_HepaRG_CYP3A4: Life Technologies and Expression Analysis (LTEA) Assay for CYP3A4 using HepaRG (AID 2283487)
Summary of the method: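 Differentiated HepaRG cells, plated 48 h, then dosed 48 h in serum-free induction medium with 0.5% DMSO, 8 half-log concentrations up to 100 uM, duplicate. CYP3A4 mRNA by qRT-PCR, normalized to ACTB/GAPDH/POLR2A; bidirectional fit versus DMSO.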

[2] = read-out: Early growth response protein 1 (EGR1) transcription factor, EGR1 (gene 1958); test: LTEA_HepaRG_EGR1: Life Technologies and Expression Analysis (LTEA) Assay for Early growth response protein 1 (EGR1) transcription factor using HepaRG (AID 2283490)
Summary of the method: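 EGR1 expression change in human HepaRG after 48 h chemical exposure, assessed by housekeeping-normalized qRT-PCR; concentration-response up to 100 uM, fitted in both directions against DMSO controls.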

[3] = read-out: Cytochrome P450 3A7 (Homo sapiens) (UniProt P24462); test: LTEA_HepaRG_CYP3A7: Life Technologies and Expression Analysis (LTEA) Assay for CYP3A7 using HepaRG (AID 2283492)
Summary of the method: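 Human HepaRG liver cells, 48 h post-plating, switched to serum-free induction medium and exposed in duplicate for 48 h. Dosing: 100 uM top, half-log dilutions, 8 points, 0.5% DMSO vehicle. Read-out: CYP3A7 mRNA, gain or loss fitted against DMSO baseline.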

CYP3A5 (gene 1577) = test: LTEA_HepaRG_CYP3A5: Life Technologies and Expression Analysis (LTEA) Assay for CYP3A5 using HepaRG (AID 2283493)
Summary of the method: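 mRNA levels were quantified by qRT-PCR on Fluidigm arrays and normalized to three housekeeping genes. Differentiated HepaRG cells received 48 h exposure (top 100 uM, half-log steps, 0.5% DMSO vehicle, duplicate); bidirectional fitting versus DMSO.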

[4] = read-out: Glutathione S-Transferase (GSTA2), GSTA2 (gene 2939); test: LTEA_HepaRG_GSTA2: Life Technologies and Expression Analysis (LTEA) Assay for Glutathione S-Transferase (GSTA2) using HepaRG (AID 2283497)
Summary of the method: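 Oxidative-stress marker GSTA2 is quantified by TaqMan qRT-PCR in HepaRG cultures treated 48 h across an eight-point range to 100 uM. Expression is normalized to endogenous controls and compared with 0.5% DMSO vehicle.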

[5] = read-out: Glutamate-cysteine ligase catalytic (GCLC), GCLC (gene 2729); test: LTEA_HepaRG_GCLC: Life Technologies and Expression Analysis (LTEA) Assay for Glutamate-cysteine ligase catalytic (GCLC) using HepaRG (AID 2283498)
Summary of the method: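 Oxidative-stress marker GCLC is measured as mRNA change in human HepaRG liver cells after 48 h chemical treatment in 0.5% DMSO, eight concentrations from 100 uM. Activity is fitted bidirectionally against vehicle.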

[6] = read-out: growth arrest and DNA damage 45 (GADD45G), GADD45G (gene 10912); test: LTEA_HepaRG_GADD45G: Life Technologies and Expression Analysis (LTEA) Assay for growth arrest and DNA damage 45 (GADD45G) using HepaRG (AID 2283499)
Summary of the method: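 Gain or loss of GADD45G mRNA, quantified by TaqMan qRT-PCR against three housekeeping genes, is fitted in both directions relative to 0.5% DMSO. Human HepaRG cultures receive test chemical for 48 h at up to 100 uM.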

[7] = read-out: Glutamate-cysteine ligase regulatory (GCLM), GCLM (gene 2730); test: LTEA_HepaRG_GCLM: Life Technologies and Expression Analysis (LTEA) Assay for Glutamate-cysteine ligase regulatory (GCLM) using HepaRG (AID 2283500)
Summary of the method: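 GCLM expression quantified by qRT-PCR, normalized to three housekeeping genes, after 48 h chemical treatment of HepaRG cells in duplicate at 8 concentrations (top 100 uM, half-log steps, 0.5% DMSO). Changes fitted both directions against vehicle.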

[8] = read-out: Glutathione S-transferase M3 (GSTM3), GSTM3 (gene 2947); test: LTEA_HepaRG_GSTM3: Life Technologies and Expression Analysis (LTEA) Assay for Glutathione S-transferase M3 (GSTM3) using HepaRG (AID 2283501)
Summary of the method: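 HepaRG, plated 48 h, then serum-free induction medium; test chemical 48 h, duplicate; 100 uM top, half-log x8, 0.5% DMSO. Read-out: GSTM3 mRNA (TaqMan qRT-PCR, Fluidigm array). Bidirectional fit vs DMSO.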

[9] = read-out: Heat shock 70 kDa protein 1 (HSPA1A), gene 3303; test: LTEA_HepaRG_HSPA1A: Life Technologies and Expression Analysis (LTEA) Assay for Heat shock 70 kDa protein 1 (HSPA1A) using HepaRG (AID 2283502)
Summary of the method: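 HSPA1A expression measured by qRT-PCR with ACTB/GAPDH/POLR2A normalization; curves fitted in both directions relative to DMSO vehicle. Exposure: 48 h in HepaRG cells, duplicate 8-point half-log series from 100 uM, 0.5% DMSO, serum-free induction medium.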

[10] = read-out: Hypoxia-inducible factor 1-alpha (Homo sapiens) (UniProt Q16665); test: LTEA_HepaRG_HIF1A: Life Technologies and Expression Analysis (LTEA) Assay for Hypoxia-inducible factor 1 (HIF1A) Trancription factor using HepaRG (AID 2283503)
Summary of the method: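 HIF1A transcript level read by qRT-PCR (ACTB, GAPDH, POLR2A normalization) after 48 h chemical exposure of HepaRG cultures. Eight half-log concentrations, top 100 uM, 0.5% DMSO vehicle, duplicates; bidirectional curve fit against DMSO baseline.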

[11] = read-out: 3-Hydroxy-3-Methylglutaryl-CoA Synthase 2 (HMGCS2), HMGCS2 (gene 3158); test: LTEA_HepaRG_HMGCS2: Life Technologies and Expression Analysis (LTEA) Assay for 3-Hydroxy-3-Methylglutaryl-CoA Synthase 2 (HMGCS2) using HepaRG (AID 2283504)
Summary of the method: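 HepaRG, plated 48 h then switched to serum-free induction media; cmpd 8-pt, max 100 uM, 1/2-log, 0.5% DMSO, n=2, 48 h. HMGCS2 mRNA by Fluidigm TaqMan qRT-PCR, ACTB/GAPDH/POLR2A norm; bidirectional fit vs DMSO.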

HGF (gene 3082) = test: LTEA_HepaRG_HGF: Life Technologies and Expression Analysis (LTEA) Assay for Hepatocyte Growth Facto (HGF) using HepaRG (AID 2283505)
Summary of the method: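 Read-out is HGF transcript level by qRT-PCR, normalized to three housekeeping genes, fitted bidirectionally against 0.5% DMSO vehicle. Human HepaRG cells received test chemicals for 48 h at up to 100 uM.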

[12] = read-out: Insulin Like Growth Factor 1 (IGF1), IGF1 (gene 3479); test: LTEA_HepaRG_IGF1: Life Technologies and Expression Analysis (LTEA) Assay for Insulin Like Growth Factor 1 (IGF1) using HepaRG (AID 2283506)
Summary of the method: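 Expression measured by TaqMan qRT-PCR on a Fluidigm array, with three housekeeping genes for normalisation, after 48 h treatment of HepaRG cells. Top concentration 100 uM with half-log steps, 0.5% DMSO vehicle, bidirectional fit.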

[13] = read-out: Intercellular Adhesion Molecule 1 (ICAM1), ICAM1 (gene 3383); test: LTEA_HepaRG_ICAM1: Life Technologies and Expression Analysis (LTEA) Assay for Intercellular Adhesion Molecule 1 (ICAM1) using HepaRG (AID 2283507)
Summary of the method: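 Readout is qRT-PCR mRNA level, normalized to three housekeeping genes and fitted bidirectionally against 0.5% DMSO vehicle. Human HepaRG cultures received compound for 48 h, top concentration 100 uM with half-log dilutions.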

[14] = read-out: Insulin-like growth factor-binding protein 1 (IGFBP1), IGFBP1 (gene 3484); test: LTEA_HepaRG_IGFBP1: Life Technologies and Expression Analysis (LTEA) Assay for Insulin-like growth factor-binding protein 1 (IGFBP1) using HepaRG (AID 2283508)
Summary of the method: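 Thawed HepaRG cells are plated for 48 h, switched to serum-free induction medium, then dosed in duplicate for another 48 h (100 uM top, half-log steps). Lysates in RLT go to qRT-PCR, and gain or loss of signal is fitted relative to vehicle.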

[15] = read-out: Pro-epidermal growth factor (Homo sapiens) (UniProt P01133); test: LTEA_HepaRG_EGF: Life Technologies and Expression Analysis (LTEA) Assay for Epidermal growth factor (EGF) using HepaRG (AID 2283489)
Summary of the method: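 HepaRG, 48 h dosing, 100 uM top, half-log x8, 0.5% DMSO. Readout: TaqMan qRT-PCR (Fluidigm array), housekeeping-normalized. Gain or loss of signal fit vs DMSO.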

[16] = read-out: Cytochrome P450 7A1 (Homo sapiens) (UniProt P22680); test: LTEA_HepaRG_CYP7A1: Life Technologies and Expression Analysis (LTEA) Assay for Cytochrome P450 7A1 (CYP7A1) using HepaRG (AID 2283496)
Summary of the method: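 HepaRG, 48 h exposure, 8-pt half-log series from 100 uM, 0.5% DMSO vehicle, duplicates. Readout: TaqMan qRT-PCR mRNA vs three housekeeping genes; bidirectional curve fit against DMSO baseline.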

Measured: AC50

Sequence of Cytochrome P450 3A7 (Homo sapiens) (P24462 whole entry, looked up): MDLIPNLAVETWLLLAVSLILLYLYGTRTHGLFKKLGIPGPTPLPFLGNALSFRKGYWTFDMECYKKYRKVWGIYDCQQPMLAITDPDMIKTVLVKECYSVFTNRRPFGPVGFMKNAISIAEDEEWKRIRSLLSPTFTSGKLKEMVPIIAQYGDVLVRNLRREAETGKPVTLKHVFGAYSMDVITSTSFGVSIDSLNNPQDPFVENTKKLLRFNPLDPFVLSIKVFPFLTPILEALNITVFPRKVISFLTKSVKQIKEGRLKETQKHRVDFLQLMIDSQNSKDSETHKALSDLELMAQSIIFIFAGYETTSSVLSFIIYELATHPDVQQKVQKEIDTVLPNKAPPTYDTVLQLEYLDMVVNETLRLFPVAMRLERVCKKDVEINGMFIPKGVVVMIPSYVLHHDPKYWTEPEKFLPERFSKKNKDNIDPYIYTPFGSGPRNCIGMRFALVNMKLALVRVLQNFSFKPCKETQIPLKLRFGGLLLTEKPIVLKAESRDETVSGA
Sequence of Cytochrome P450 3A4 (Homo sapiens) (P08684 whole entry, looked up): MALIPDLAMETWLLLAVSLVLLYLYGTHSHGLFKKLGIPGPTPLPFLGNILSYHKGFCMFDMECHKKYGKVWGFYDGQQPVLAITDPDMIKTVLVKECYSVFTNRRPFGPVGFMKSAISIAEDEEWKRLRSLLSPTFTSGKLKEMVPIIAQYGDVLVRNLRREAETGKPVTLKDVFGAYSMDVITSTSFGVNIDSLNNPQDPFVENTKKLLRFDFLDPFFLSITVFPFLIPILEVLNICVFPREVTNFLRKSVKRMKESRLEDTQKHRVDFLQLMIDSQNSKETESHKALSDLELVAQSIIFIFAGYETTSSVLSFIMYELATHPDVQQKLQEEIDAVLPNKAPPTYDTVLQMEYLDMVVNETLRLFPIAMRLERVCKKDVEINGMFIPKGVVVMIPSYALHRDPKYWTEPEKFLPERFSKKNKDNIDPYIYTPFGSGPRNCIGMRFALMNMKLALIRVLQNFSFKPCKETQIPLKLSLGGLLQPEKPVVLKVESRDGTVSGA
Sequence of Hypoxia-inducible factor 1-alpha (Homo sapiens) (Q16665 whole entry, looked up): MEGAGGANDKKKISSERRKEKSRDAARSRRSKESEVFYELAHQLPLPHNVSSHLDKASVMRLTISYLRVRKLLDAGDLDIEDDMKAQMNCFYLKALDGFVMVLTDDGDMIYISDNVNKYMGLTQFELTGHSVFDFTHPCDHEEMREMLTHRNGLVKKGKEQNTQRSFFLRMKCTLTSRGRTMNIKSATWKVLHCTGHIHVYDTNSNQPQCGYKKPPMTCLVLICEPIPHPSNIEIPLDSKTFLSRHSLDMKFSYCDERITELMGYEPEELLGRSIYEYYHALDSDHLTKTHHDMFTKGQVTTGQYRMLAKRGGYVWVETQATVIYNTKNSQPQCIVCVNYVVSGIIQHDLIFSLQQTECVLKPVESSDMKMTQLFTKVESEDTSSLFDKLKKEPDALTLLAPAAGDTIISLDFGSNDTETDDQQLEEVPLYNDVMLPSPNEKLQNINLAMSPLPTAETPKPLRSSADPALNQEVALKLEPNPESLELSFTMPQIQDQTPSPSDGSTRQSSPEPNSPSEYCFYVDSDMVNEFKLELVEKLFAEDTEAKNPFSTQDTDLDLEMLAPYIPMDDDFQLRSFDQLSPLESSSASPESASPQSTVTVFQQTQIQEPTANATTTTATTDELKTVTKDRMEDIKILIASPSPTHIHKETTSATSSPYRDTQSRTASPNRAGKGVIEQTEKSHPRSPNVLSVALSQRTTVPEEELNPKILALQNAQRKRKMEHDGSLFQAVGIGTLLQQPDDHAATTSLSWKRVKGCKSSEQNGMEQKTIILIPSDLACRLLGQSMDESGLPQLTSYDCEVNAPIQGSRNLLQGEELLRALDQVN

CCCCCCCCc1ccc(O)cc1
active: CYP4A11 (gene 1579) 65.8 µM | [11] 64.6 µM
inactive: CYP2E1 (gene 1571) | [1] | [2] | [3] | CYP3A5 (gene 1577) | [4] | [5] | [6] | [7] | [8] | [9] | [10] | HGF (gene 3082) | [12] | [13] | [14]

O=C(O)C(Cl)(Cl)Cl
inactive: CYP2E1 (gene 1571) | CYP4A11 (gene 1579) | [1] | [15] | [2] | [3] | CYP3A5 (gene 1577) | [16] | [4] | [5] | [6] | [7] | [8] | [9] | [10] | [11] | HGF (gene 3082) | [12] | [13] | [14]

COc1cc(-c2ccc(N)c(OC)c2)ccc1N
active: CYP2E1 (gene 1571) 38.1 µM and 24.1 µM | CYP4A11 (gene 1579) 62.6 µM and 50 µM | [1] 19.9 µM | [15] 13.3 µM | [3] 82.9 µM | [16] 57.4 µM | [7] 50 µM | [9] 75 µM | [11] 42.7 µM | [12] 39.4 µM and 34.4 µM | [14] 86.9 µM
inactive: [1] | [15] | [2] | [3] | CYP3A5 (gene 1577) | [16] | [4] | [5] | [6] | [7] | [8] | [9] | [10] | [11] | HGF (gene 3082) | [13] | [14]

CC(C)(C)CC(C)(C)c1ccc(O)cc1
active: CYP2E1 (gene 1571) 26.5 µM | CYP4A11 (gene 1579) 72.3 µM
inactive: [1] | [15] | [2] | [3] | CYP3A5 (gene 1577) | [16] | [4] | [5] | [6] | [7] | [8] | [9] | [10] | [11] | HGF (gene 3082) | [12] | [13]

C[C@@H]1C[C@@H]([C@H](O)CC2CC(=O)NC(=O)C2)C(=O)[C@@H](C)C1
active: [15] 2.36 µM | [2] 91.8 µM | [4] 26.6 µM | [5] 33.3 µM | [6] 2.24 µM | [7] 17.9 µM | [8] 5.85 µM | [9] 30.6 µM | [10] 9.18 µM | [11] 27 µM | HGF (gene 3082) 71.7 µM | [12] 9.09 µM | [13] 11.9 µM | [14] 22.3 µM
